Screen size: about 320,000 compounds; about 2,800 (0.88%) were called active. Only a selection was taken, and actives are over-represented in it overall. A number with no mark means an inactive call.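 The calls were made as follows: active = inhibition above the mean inhibition of all tested compounds plus 3 SD, computed separately for each screening campaign (cut at about 15% in these data); inactive = the rest.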
Each compound was assayed against Serine/threonine-protein phosphatase PP1-alpha catalytic subunit (Homo sapiens) (UniProt P62136) (assay: PP1-alpha phosphatase inhibitors, primary screen, counter-screen for PP5 inhibitor project, biochemical, fluorescence, OMFP substrate, single point (AID 2235)). Settings: purified PP1alpha, at 6.7 µM, hits give high values.
Sequence of Serine/threonine-protein phosphatase PP1-alpha catalytic subunit (Homo sapiens) (P62136 whole entry, looked up): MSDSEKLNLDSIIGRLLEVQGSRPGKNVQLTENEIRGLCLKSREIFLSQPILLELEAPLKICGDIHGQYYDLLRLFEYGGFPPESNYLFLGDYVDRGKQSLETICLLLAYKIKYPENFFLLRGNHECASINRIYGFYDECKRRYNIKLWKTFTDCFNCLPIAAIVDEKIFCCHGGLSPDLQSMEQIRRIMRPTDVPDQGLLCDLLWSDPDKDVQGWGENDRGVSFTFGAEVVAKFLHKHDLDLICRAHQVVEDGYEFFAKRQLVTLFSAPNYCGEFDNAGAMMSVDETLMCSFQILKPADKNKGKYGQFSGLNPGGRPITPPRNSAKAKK

Structure (SMILES)	inhibition
NS(=O)(=O)c1ccc(NC(=S)Nc2ccc(Br)c(Cl)c2)cc1	0.34%
Cc1cc(Nc2ccc(Br)cc2F)n2ncnc2n1	-2.4%
Cc1c(-c2nn(C)c(=O)c3ccccc23)oc2ccc(F)cc2c1=O	3.07%
O=C(NCCc1ccccc1)C1CCC(Cn2c(=O)c3ccccc3n(Cc3cccnc3)c2=O)CC1 (stereo unspecified)	-0.9%
CC(C)=CC(=O)Nc1nnc(-c2ccc(F)cc2)s1	-5.78%
Oc1c(Cl)cc(Cl)c(Cl)c1Cc1c(O)c(Cl)cc(Cl)c1Cl	21% (active)
CCOc1ccc(S(=O)(=O)NCc2ccc3c(c2)OCO3)cc1C	1.37%
COc1ccc(-c2ocnc2C(=O)Nc2ccc3c(c2)CCC3)cc1	-2.76%
O=C(C1=C(O)C(=O)N(Cc2ccccc2)C1c1cccnc1)c1ccco1 (stereo unspecified)	0.59%
O=C(OCC1OC(Oc2ccc(O)cc2)C(O)C(O)C1O)c1ccccc1 (stereo unspecified)	-5.64%
Cc1ccc(NC(=O)NC(=O)N(C2CCCCC2)S(=O)(=O)c2ccccc2)cc1	0.85%
N=c1n(Cc2ccc(Cl)cc2)c2ccccc2n1CC(O)c1ccco1 (stereo unspecified)	21.9% (active)
COc1cccc(NC(=O)C/C(C)=N/NC(=O)C2CCCCC2)c1	4.45%
CC1CCCCN1S(=O)(=O)CCNC(=O)c1ccccc1 (stereo unspecified)	-2.78%
O=C(CSc1nc2ccccc2[nH]1)N/N=C/C=C\c1ccccc1[N+](=O)[O-]	-2.41%
CCn1c(SCC(=O)Nc2ccc(Br)cc2)nc2sc3c(c2c1=O)CCN(C)C3	3.91%
COc1ccccc1/C=N/Nc1nc(C)c(C(C)=O)s1	1.23%
CC(=O)Nc1ccc(SC[C@H](Cc2ccccc2)N2CC[C@@H](C)CCC2=O)cc1	2.41%
O=C(O)c1cc([N+](=O)[O-])c(Nc2cccc3ccccc23)c([N+](=O)[O-])c1	3.7%
Cc1cccc(COc2ccccc2/C=N/Nc2ccc([N+](=O)[O-])cc2)c1	6.78%
O=C(Nc1ccccc1F)c1ccc(S(=O)(=O)N2CCCCCC2)cc1	0.94%
CCCC[C@H]1COCCS(=O)(=O)N1Cc1cccc(Cl)c1	-6.26%
CC(=O)c1cccc(NC(=O)COc2ccc(S(=O)(=O)N3CCOCC3)cc2)c1	-2.4%

Structure (SMILES)	inhibition
Cc1cc(NC(=O)CSCc2nc(-c3cccc(Cl)c3)oc2C)no1	0.91%
O=C(Nc1ccc(S(=O)(=O)NCC2CCCO2)cc1)c1ccc(F)cc1 (stereo unspecified)	1.04%
CC1(C)C2CC=C(/C=N/NC(=O)c3ccc(Cl)cc3)C1C2 (stereo unspecified)	0.59%
COCCN(CCOC)S(=O)(=O)c1ccc(C(=O)Nc2nc3c(s2)CCc2ccccc2-3)cc1	22.6% (active)
COC(=O)N1CN(C(=O)OC)CN(C(=O)OC)C1	-3.93%
C=CCn1c(N)cc(=O)nc1SCC(=O)Nc1cccc2ccccc12	2.61%
CC1=C(C(N)=O)C(c2ccc(Br)cc2)n2ncnc2N1 (stereo unspecified)	1.51%
Cc1ccccc1/C=C\c1nc(O)c([N+](=O)[O-])c(=O)[nH]1	-3.61%
CCc1ccc(-c2nn(-c3ccccc3)cc2CSC(=N)N)cc1	16.1% (active)
CN(CC(=O)Nc1ccc(Cl)cc1)C(=O)CNC(=O)c1ccc2ccccc2c1	-2.18%
CC(C)n1ncc2c(C(=O)Nc3ccc(CC#N)cc3)cc(C3CC3)nc21	0.77%
O=C(c1ccco1)N1CCN(C(=S)Nc2cc(F)cc(F)c2)CC1	-1.12%
CC(=O)Oc1ccccc1C1=NN(C(C)=O)C(c2ccccc2)C1 (stereo unspecified)	-2.36%
Cc1cc(C)cc(NC(=O)Cn2cnc3c(nnn3Cc3ccc(F)cc3)c2=O)c1	8.94%
Cc1ccc2c(CN3CCN(S(=O)(=O)c4ccccc4C(F)(F)F)CC3)cc(=O)oc2c1	16.8% (active)
COc1ccc(NC(=O)CNC(=O)Cc2ccccc2)cc1OC	-3.57%
Cc1ccc(CSc2nc(-c3ccccc3)c(C#N)c(=O)[nH]2)cc1	14.2%
C=C1c2c(Cl)ccc(O)c2C(O)=C2C(=O)[C@]3(O)C(O)=C(C(N)=O)C(=O)[C@@H](N(C)C)[C@@H]3[C@@H](O)C12 (stereo partly specified)	23.5% (active)
CCOc1cc(NC(=S)NCCCOC)c(OCC)cc1NC(=O)c1ccco1	-3.32%
COc1ccc2c(c1)c(C(=O)N/N=C/c1cccs1)c(C)n2C	-3.65%
CN(C)/C=C(/C(=O)c1ccc(Cl)cc1)S(=O)(=O)c1ccccc1	0.05%
Cc1cccc(N(Cc2ccccc2)C(=O)c2ccccc2F)c1	0.11%
O=C(COC(=O)c1ccccc1SCC(=O)N1CCCC1)Nc1ccccc1OC(F)F	-0.81%

Structure (SMILES)	inhibition
COCCNC(=O)C1CCN(C(=O)C2CC(=O)N(c3ccc(C)cc3)C2)CC1 (stereo unspecified)	-0.32%
O=C(COC(=O)c1ccccc1Br)Nc1nnc(-c2ccccc2)o1	13.9%
Cc1nn(-c2ccc([N+](=O)[O-])cc2)c(N)c1-c1ccccc1	-0.19%
Cc1ccnc(N2CCN(C(=O)CSc3nc4ccccc4nc3N3CCCCC3)CC2)c1	2.11%
Cc1ccc(-c2nn(-c3ccccc3)cc2/C=C2\SC(=S)N(CCCCCC(=O)O)C2=O)o1	23.8% (active)
Cc1nc2ccccc2c(=O)n1NC(=O)c1ccc(Cl)c([N+](=O)[O-])c1	2.24%
O=C(COC(=O)c1ccc(Oc2ccccc2)cc1)Nc1nnc(-c2ccccc2)o1	23.5% (active)
COc1ccc(/C=N/NC(=O)c2ccc3c(c2)OCCO3)c(OC)c1	-5.02%
O=C(c1ccc(Cl)nc1)N1CCN(S(=O)(=O)c2ccc3c(c2)OCCO3)CC1	1.34%
COc1ccc(-c2nnc(SCC(=O)Nc3cccnc3Cl)n2C)cc1	-4.29%
C1CC1Cc1noc(CN2CCN(CC3CC3)CC2)n1	-4.45%
N#CC1=C(N)Oc2c(sc3ccccc23)C1c1ccco1 (stereo unspecified)	15.7% (active)
COc1ccc(Cn2nnc3c(=O)[nH]c(C4CCN(C(=O)c5ccccc5Cl)CC4)nc32)cc1	1.01%
C=CCSc1nnc(N2C(=O)C(O)=C(C(=O)c3ccco3)C2c2ccc(F)cc2)s1 (stereo unspecified)	10.6%
Cc1nn(C)cc1CNC(=O)Nc1ccc(Cl)cc1	-6.68%
CCn1cc(CN2CCCC(CNS(=O)(=O)Cc3ccccc3)C2)cn1 (stereo unspecified)	0.72%
Clc1ccc2c(c1)C1=C(C(c3ccncc3)O2)C(c2ccc(Br)cc2)n2ncnc2N1 (stereo unspecified)	20.3% (active)
O=C(COc1ccc(S(=O)(=O)NCc2ccccc2)cc1)N1CCOCC1	0.87%
CCOC(=O)Cn1c(-c2cccnc2Cl)nc2ccccc21	2.18%
O/N=C(\c1ccc2c(c1)OCCO2)C1CCCCC1	0.46%
COc1ccc(C2CC(c3cccs3)=NN2C(=O)CCC(=O)O)cc1OC (stereo unspecified)	0.57%
CCCCCCCCCCOC(=O)Cn1c(COc2ccc(C)cc2)[n+](C)c2ccccc21	44.7% (active)
CCC(=O)OCCNc1nc(-c2ccccc2)nc2ccccc12	0.15%

Structure (SMILES)	inhibition
C#CCOCCOCCOCCNc1nc(N2CCN(C(=O)[C@H](CCCCN)n3cc([C@@H](N)C(C)CC)nn3)CC2)nc(N2CCN(C(=O)[C@H](Cc3ccc(O)cc3)n3cc([C@@H](N)C(C)CC)nn3)CC2)n1 (stereo partly specified)	5.1%
Fc1cccc(Cl)c1COc1ccc(-c2nnco2)cc1	0.3%
CCO/N=C(/C)c1c(O)cc(-c2ccccc2)n(-c2ccccc2)c1=O	-2.6%
CCCOc1ccc(C2C(C(=O)c3ccc(C)o3)=C(O)C(=O)N2CCCn2ccnc2)cc1 (stereo unspecified)	33.5% (active)
OCCCN1c2ccccc2Nc2nnc(-c3ccccc3)cc21	21.4% (active)
C=CCN(CC=C)S(=O)(=O)c1ccc(C(=O)Nc2sc3c(c2C(N)=O)CCCCC3)cc1	-0.71%
CC(c1nnc(SCC(=O)Nc2sccc2C#N)n1-c1ccc(Cl)cc1)N(C)C (stereo unspecified)	-0.51%
CCOc1ccc(/C=C/C(=O)OCC(=O)c2ccccc2OC)cc1OC	23.7% (active)
O=C(NCc1ccc2c(c1)OCO2)C12CC3CC(CC(C3)C1)C2	-3.56%
COC(=O)C1=C(O)/C(=C/c2ccc(OCC(=O)Nc3ccccc3)cc2)N=C1C	1.71%
COc1ccc(C2C(C(C)=O)=C(O)C(=O)N2Cc2cccnc2)cc1 (stereo unspecified)	-4.55%
CCCn1c(C)cc(-c2csc(NC(=O)CCc3nc4ccccc4c(=O)[nH]3)n2)c1C	15.3% (active)
Cc1ccc(S(=O)(=O)N2[C@@H](c3ccccc3F)C(C(=O)O)=CC[C@H]2c2ccc(Cl)cc2)cc1	4.64%
Oc1c(CN2CCN(c3ccc(F)cc3)CC2)cc(Cl)c2cccnc12	35.2% (active)
CN1CCN(CCCNC(=O)c2ccc(/C=C3\Oc4ccccc4N(Cc4ccc(Cl)cc4)C3=O)cc2)CC1	25.6% (active)
CNC(=O)C1CCN(S(=O)(=O)c2c(C)noc2/C=C/c2cccc(C)c2)CC1	0.59%
O=C(C1CCCO1)N1CCN(S(=O)(=O)c2ccc(Br)cc2)CC1 (stereo unspecified)	0%
CC1(C)O[C@@H]2[C@H](O1)[C@@H](COS(=O)(=O)O)O[C@H]2n1ccc(=O)[nH]c1=O	1.54%
NS(=O)(=O)c1ccc(CCNC(=O)COC(=O)COc2cccc(C(F)(F)F)c2)cc1	-0.82%
Oc1c(C(c2ccccn2)N2CCOCC2)ccc2cccnc12 (stereo unspecified)	78.5% (active)
N=c1c2c3c(sc2nc2n1CCCCC2)CCCC3	-1.9%
Cc1ccc2c(Cl)c(C(=O)Nc3nn[nH]n3)sc2c1	10.3%

Reference: PubChem BioAssay AID2235 (The Scripps Research Institute Molecular Screening Center, 2010)
